Activity calls are given as the source filed them.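 Rule for the calls, unless noted: active = inhibition of the reporter signal at or above 50%; inactive = inhibition below 50%.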
Columns and labels:
[1] = inhibitors of TNFa-induced NFkB p65 translocation, primary screen, imaging, HUVEC, MLSMR starter and 10KST1 sets (AID 438;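 active = inhibition above 20% together with a positive visual image hit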;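 note: compound added about 3h40 before a 20 min TNFalpha stimulation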;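 for inhibition: signal is the nuclear over cytoplasmic p65 intensity ratio per well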); details: HUVEC TNFa-induced p65 nuclear translocation; cell count: measured here: nuclei count (cytotoxicity indicator), at 2.08 µM; inhibition: at 2 µM, stronger effect = higher value, 0% TNFa-plus-vehicle, 100% no-TNFa wells
[2] = reduction of polyQ htt aggregates in cells – imaging, exon1htt(103Q)mCFP cells, high-content imaging, primary screen (AID 483;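 active = visual image review flags a hit and inhibition of aggregation exceeds 20%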;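 note: compound exposure lasted 3 days before fixation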;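 for nuclei count: percent of the per-plate median nuclei count of sample wells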); details: exon1htt(103Q)mCFP cell line, aggregate imaging, at 2 µM; inhibition of aggregation: stronger effect = higher value; nuclei count: measured here: cell count, toxicity
[3] = endothelial E-selectin expression blockers – imaging, HUVEC, immunofluorescence, MLSMR starter and 10KST1 sets, primary screen (AID 487;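 active = visually confirmed hit in the image check and inhibition above 20%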;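 for inhibition: signal is fraction of cell area covered by stained E-selectin grains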;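 for nuclei count: 100% = median nuclei count of all wells on the same plate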); details: HUVEC TNFalpha-induced E-selectin immunofluorescence imaging, at 2 µM; inhibition: stronger effect = higher value; nuclei count: measured here: cell number, toxicity
[4] = target: Voltage-gated potassium channel subunit beta-2 (Rattus norvegicus) (UniProt P62483); assay: inhibitors of rat Kvbeta2 reductase activity – biochemical, NADPH fluorescence, primary screen (AID 622;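 active = fluorescence slope higher than the sample average by over 3 SD, cut at about -0.22 in these data, passing the limit was not always enough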;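 note: slope of raw intensity against log time taken from 70 to 1610 s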); details: recombinant KvBeta, 4-cyanobenzaldehyde reduction, at 10 µM, stronger effect = higher value
Sequence of Voltage-gated potassium channel subunit beta-2 (Rattus norvegicus) (P62483 whole entry, looked up): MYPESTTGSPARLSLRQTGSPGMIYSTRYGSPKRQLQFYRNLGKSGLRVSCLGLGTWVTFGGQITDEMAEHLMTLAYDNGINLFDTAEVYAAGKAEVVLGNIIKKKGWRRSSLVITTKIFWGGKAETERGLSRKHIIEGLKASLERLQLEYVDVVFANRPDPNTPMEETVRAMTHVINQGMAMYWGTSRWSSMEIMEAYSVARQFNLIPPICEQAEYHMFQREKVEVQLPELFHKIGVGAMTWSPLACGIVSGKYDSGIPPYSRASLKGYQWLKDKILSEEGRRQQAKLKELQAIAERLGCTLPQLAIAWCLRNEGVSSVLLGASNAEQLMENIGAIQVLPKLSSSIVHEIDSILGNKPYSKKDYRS

[5] = target: Voltage-gated potassium channel subunit beta-2 (Rattus norvegicus) (UniProt P62483); assay: enhancers of rat Kvbeta2 NADPH turnover – biochemical, NADPH fluorescence, primary screen (AID 623;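 active = NADPH fluorescence slope more negative than the mean of all samples by about 3 SD, 99.7% confidence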;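 note: fluorescence intensity change per second fitted from 20 to 320 s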); details: Recombinant KvBeta, NADPH fluorescence decrease slope, 10 min; at 10 µM; stronger effect = lower value
[6] = target: Alpha-2C adrenergic receptor (Homo sapiens) (UniProt P18825); assay: compounds altering alpha2C-coupled GIRK flux – cell-based, HEK293 alpha2C/GIRK1/2, thallium flux, primary screen (AID 624;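 active = fluorescence slope after compound addition differing from the mean of all screened samples at 99.7% confidence, in either direction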;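 note: slope of fluorescence ratio to pre-addition baseline per second over 15 to 24 s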); details: thallium flux BTC fluorescence, at 10 µM, actives lie on both sides
Sequence of Alpha-2C adrenergic receptor (Homo sapiens) (P18825 whole entry, looked up): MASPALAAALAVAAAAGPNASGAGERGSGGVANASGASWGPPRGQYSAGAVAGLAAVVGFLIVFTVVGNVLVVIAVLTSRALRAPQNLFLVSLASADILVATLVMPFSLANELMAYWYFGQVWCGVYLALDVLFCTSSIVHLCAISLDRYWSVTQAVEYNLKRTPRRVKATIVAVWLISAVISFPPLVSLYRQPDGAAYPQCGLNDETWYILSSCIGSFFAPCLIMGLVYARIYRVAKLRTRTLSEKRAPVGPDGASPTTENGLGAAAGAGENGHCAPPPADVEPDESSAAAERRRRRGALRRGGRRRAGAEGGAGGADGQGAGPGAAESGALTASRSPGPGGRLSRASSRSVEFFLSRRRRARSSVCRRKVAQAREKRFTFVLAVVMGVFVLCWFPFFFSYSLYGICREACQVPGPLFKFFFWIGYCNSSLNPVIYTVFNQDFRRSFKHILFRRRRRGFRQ

[7] = blockers of RIG-like receptor reporter activation – cell-based, Sendai virus stimulus, luciferase, 10K MLSCN set, TLR/RLR signaling modifier project, primary screen (AID 602276;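 active = inhibition at or above 50% at 10 µM; inactive = inhibition below 50%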;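 note: firefly luciferase from ISG56 promoter only with Renilla not read in this screen; 0% = Sendai virus plus DMSO and 100% = medium plus DMSO without virus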); details: HEK293 RL24 IRF3 luciferase reporter, at 10 µM, stronger effect = higher value
[8] = TLR3 IRF3 reporter activation blockers – cell-based, poly I:C stimulus, luciferase, 10K MLSCN set, primary screen (AID 602277); details: HEK293-TLR3 RL24 IRF3 luciferase reporter, at 10 µM, stronger effect = higher value

Row | SMILES | cell count [1] | inhibition [1] | inhibition of aggregation [2] | nuclei count [2] | inhibition [3] | nuclei count [3] | fluorescence slope [4] | NADPH fluorescence slope [5] | slope [6] | inhibition [7] | inhibition [8]
1 | OCCNCCCCOc1ccccc1F | 765 | -1.5% (inactive) | -2.5% (inactive) | 91.8% | 33.1% (inactive) | 91.1% | -0.387 (inactive) | 1.2e-05 (inactive) | 0.00574 (inactive) | -4.78% (inactive) | 2.08% (inactive)
2 | NC(=O)C(Cc1ccccc1)NS(=O)(=O)c1ccc(N2CCCC2=O)cc1 (centres undefined) | 570 | -8.7% (inactive) | 4.5% (inactive) | 100% | -5.1% (inactive) | 95.5% | -0.585 (inactive) | -4e-05 (inactive) | 0.00321 (inactive) | 8.09% (inactive) | -25% (inactive)
3 | Cc1ccc(S(=O)(=O)NCC(=O)N(CC(=O)NC2CCCCC2)Cc2ccco2)cc1 | 294 | 8.1% (inactive) | 12.7% (inactive) | 97.1% | -54.4% (inactive) | 110% | -0.431 (inactive) | -4.7e-05 (inactive) | 0.00754 (inactive) | 8.19% (inactive) | 20% (inactive)
4 | O=C(COC(=O)C12CC3CC(CC(C3)C1)C2)NCc1ccco1 | 661 | 3.4% (inactive) | -6.5% (inactive) | 109% | -28.3% (inactive) | 113% | -0.561 (inactive) | 7.7e-06 (inactive) | 0.00593 (inactive) | 11.1% (inactive) | 31.8% (inactive)
5 | COC(=O)Nc1sc2c(c1C(=O)N1CCOCC1)CCC(C)C2 (centres undefined) | 324 | -10.6% (inactive) | -10.8% (inactive) | 118% | 2.3% (inactive) | 75.2% | -0.409 (inactive) | 6.2e-06 (inactive) | 0.00394 (inactive) | 7.08% (inactive) | -3.14% (inactive)
6 | CSc1cccc(NC(=O)C2CCN(S(=O)(=O)c3ccc(F)cc3)CC2)c1 | 376 | -0.2% (inactive) | 10.8% (inactive) | 104% | -69.1% (inactive) | 115% | -0.353 (inactive) | 5.7e-05 (inactive) | 0.00752 (inactive) | 16.9% (inactive) | 39.3% (inactive)
7 | COc1cc(NC(=O)C2CCCN2S(=O)(=O)c2cccc3cccnc23)cc(OC)c1OC (centres undefined) | 667 | 0.6% (inactive) | 15.1% (inactive) | 77.6% | -75.5% (inactive) | 110% | -0.598 (inactive) | -3.4e-05 (inactive) | 0.00756 (inactive) | 14.4% (inactive) | 32% (inactive)
8 | COc1ccc(C)cc1NC(=O)CCC(=O)Nc1ccc2nc(N3CCN(C)CC3)cc(C)c2c1 | 623 | 1.5% (inactive) | -9.5% (inactive) | 104% | -62.6% (inactive) | 108% | -0.428 (inactive) | 6e-06 (inactive) | 0.00326 (inactive) | -21.1% (inactive) | -51.1% (inactive)
9 | O=C(NCc1ccco1)C(c1ccco1)N(C(=O)Cn1nnc2ccccc21)c1ccc2c(c1)CCC2 (centres undefined) | 329 | -8% (inactive) | -0.5% (inactive) | 103% | 23.8% (inactive) | 104% | -0.519 (inactive) | -6.5e-06 (inactive) | 0.00472 (inactive) | 14.9% (inactive) | 21.8% (inactive)
10 | O=C1NC(Nc2ccccn2)(C(F)(F)F)C(=O)N1c1ccc(F)cc1 (centres undefined) | 483 | -1.9% (inactive) | -9.8% (inactive) | 110% | -79.1% (inactive) | 111% | -0.582 (inactive) | -4.6e-05 (inactive) | 0.00277 (inactive) | 13.9% (inactive) | 6.37% (inactive)
11 | COc1ccc(N2C(=O)CC(N3CCCC4CCCCC43)C2=O)cc1 (centres undefined) | 577 | -11.4% (inactive) | 3.7% (inactive) | 107% | -13.4% (inactive) | 79.8% | -0.423 (inactive) | -3.7e-05 (inactive) | 0.00354 (inactive) | 8.26% (inactive) | 35.7% (inactive)
12 | CC(C)CN(C(=O)c1ccc(=O)n(C)n1)c1nc2ccccc2s1 | 369 | 4.8% (inactive) | -17.5% (inactive) | 93.5% | -5.9% (inactive) | 112% | -0.332 (inactive) | -7.5e-05 (inactive) | 0.00541 (inactive) | -18.6% (inactive) | -44.4% (inactive)
13 | CCN(CC)CC(C)CNC(=O)CC(C(=O)N1CCc2ccccc21)n1ccnc1 (centres undefined) | 604 | -10% (inactive) | 10.7% (inactive) | 98.5% | -125% (inactive) | 110% | -0.464 (inactive) | 6.1e-05 (inactive) | 0.00462 (inactive) | 3.93% (inactive) | 11% (inactive)
14 | CC1CCC(NC(=O)C2(C)CCC(=O)N2Cc2cccnc2)CC1 (centres undefined) | 890 | -5.2% (inactive) | 18.3% (inactive) | 70.4% | -7.7% (inactive) | 101% | -0.598 (inactive) | -1.4e-05 (inactive) | 0.00748 (inactive) | 1.39% (inactive) | 32.6% (inactive)
15 | COc1ccc(S(=O)(=O)N2CCN(c3ccc(C)cc3C)CC2)cc1OC | 772 | -0.6% (inactive) | -17.1% (inactive) | 114% | -19.1% (inactive) | 123% | -0.544 (inactive) | -3.9e-05 (inactive) | 0.0076 (inactive) | 4.37% (inactive) | 13.8% (inactive)
16 | CCOc1ccccc1NC(=O)NC1CCN(CC(=O)Nc2ccc3c(c2)OCCO3)CC1 | 285 | -4.8% (inactive) | 2% (inactive) | 115% | -0.8% (inactive) | 87.4% | -0.499 (inactive) | 4.9e-05 (inactive) | 0.00583 (inactive) | 19.4% (inactive) | 26.5% (inactive)
17 | O=C(CCCCCn1c(=S)[nH]c2cc3c(cc2c1=O)OCO3)N1CCN(Cc2ccccc2)CC1 | 494 | 3% (inactive) | -11.1% (inactive) | 100% | -25.7% (inactive) | 113% | -0.476 (inactive) | 1.3e-05 (inactive) | 0.00605 (inactive) | -5.45% (inactive) | 15.2% (inactive)
18 | CCOc1ccc(-c2nnn(CCC(=O)O)n2)cc1OC | 429 | 6.5% (inactive) | 15.2% (inactive) | 64.5% | -108% (inactive) | 118% | -0.612 (inactive) | 1.3e-05 (inactive) | 0.00471 (inactive) | 18.1% (inactive) | 9.91% (inactive)
19 | COc1ccc(-c2nc(CSCC(=O)NCc3ccc4c(c3)OCO4)c(C)o2)cc1OC | 477 | -3.3% (inactive) | 16.1% (inactive) | 104% | -83% (inactive) | 114% | -0.43 (inactive) | -5.4e-05 (inactive) | 0.00553 (inactive) | 9.89% (inactive) | 20.1% (inactive)

Source: PubChem BioAssay
